Bioassay records as filed in PubChem.
ALDH1A1 block: qHTS Assay for Inhibitors of Aldehyde Dehydrogenase 1 (ALDH1A1) | Purified ALDH1A1, NADH fluorescence, propionaldehyde substrate | Potency, µM (doses to about 75.3 µM), for the others: at the top dose activity, negative = inhibition, actives largely listed as inhibitors | actives 7.3% (n = 220,000) | AID 1030, 2008;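 also: potency is read from the fitted curve at half-maximal effect; plate controls were no enzyme wells and a reference inhibitor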
Target sequence (P00352 whole entry, looked up): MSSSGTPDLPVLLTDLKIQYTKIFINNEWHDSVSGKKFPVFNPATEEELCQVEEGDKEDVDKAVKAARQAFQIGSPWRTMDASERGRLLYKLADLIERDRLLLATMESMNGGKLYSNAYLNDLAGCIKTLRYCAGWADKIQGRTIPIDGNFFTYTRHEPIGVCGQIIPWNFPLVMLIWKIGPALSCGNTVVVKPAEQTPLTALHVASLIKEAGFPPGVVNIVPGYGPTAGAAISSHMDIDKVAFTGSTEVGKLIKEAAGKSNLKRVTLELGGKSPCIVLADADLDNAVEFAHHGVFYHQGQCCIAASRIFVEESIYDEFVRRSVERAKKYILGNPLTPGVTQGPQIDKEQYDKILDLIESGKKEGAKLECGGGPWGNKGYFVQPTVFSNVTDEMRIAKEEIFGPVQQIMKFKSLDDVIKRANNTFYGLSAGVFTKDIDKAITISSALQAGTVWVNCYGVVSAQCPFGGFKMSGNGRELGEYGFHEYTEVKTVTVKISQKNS
HPGD block: qHTS Assay for Inhibitors of HPGD (15-Hydroxyprostaglandin Dehydrogenase). 15-hydroxyprostaglandin dehydrogenase [NAD(+)] (Homo sapiens), P15428. purified HPGD, NADH fluorescence kinetic, PGE2 substrate. Potency, µM, for inactives: at the highest dose activity change, negative = inhibition, actives largely listed as inhibitors. actives 4.3% (n = 150,000); also: potency is read from the fitted curve at half-maximal effect
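20 nM HPGD preincubated 15 min at room temperature with compound in 50 mM Tris-HCl pH 8, 0.01% Tween 20. Started with 1 mM NAD+ and 30 uM prostaglandin E2; NADH fluorescence (360/450 nm) read 5 times over 30-s intervals, last minus first.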
PNC assembly inh: High Content Assay for Compounds that inhibit the Assembly of the Perinucleolar Compartment | PC3M PTB-GFP, PNC prevalence imaging, 16 h; hits give low values | activity change (PNC), negative = inhibition, % at 10 µM | actives 3.1% (n = 140,000);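 active = readout at or below -70, meaning at least 70% loss of cells showing the perinucleolar compartment, a nuclear body marking cancer cells; inconclusive = readout between -30 and a set limit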;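 also: plate controls were DMSO wells for no effect and camptothecin positive control wells for full effect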
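Read-out is percentage of cells bearing a perinucleolar compartment, from automated 20x imaging of fixed, Hoechst-stained PC3M PTB-GFP cells. Cells were seeded 4 h, then exposed 16 h to compound (23 nl of library stock) in duplicate plates.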
Numbers without * were called inactive; [ ] = dose if it differs, or a comment. The list is not random: actives were taken first. Their share in the collection is about 11%. Unless noted, calls follow the shape of the dose curve; as a rule, active = well fitted inhibition curve with a large enough effect (not every such curve was filed as active); inconclusive = small, poorly fitted or top-dose-only effect, or another doubt; inactive = no such curve, though single readings can be large or run the other way. Unless noted, % is scaled to controls: 0 for no effect and ±100 for the full control effect.

How did Nc1nc2c(c(=O)[nH]1)N(C=O)[C@H](CNc1ccc(C(=O)N[C@@H](CCC(=O)O)C(=O)O)cc1)CN2 do in these assays?
ALDH1A1 block: -2%[20.9 µM]; HPGD block: -12%

What do the screens show for `Nc1nc(NC(=O)c2cccc(S(=O)(=O)N3CCCCCC3)c2)nc(-c2ccccc2)n1`?
ALDH1A1 block: 11%; HPGD block: -6%; PNC assembly inh: -29

What do the screens show for `CCCC(C)NC(=O)COc1ccc(S(=O)(=O)c2ccc(OCC(=O)NC(C)CCC)cc2)cc1` (stereo not drawn)?
ALDH1A1 block: inconclusive; HPGD block: -12%; PNC assembly inh: 6

What do the screens show for `CN(CC(=O)Nc1ccc(S(=O)(=O)N2CCCC2)cc1)Cc1ccc(Cl)cc1Cl`?
ALDH1A1 block: inconclusive; HPGD block: -13%; PNC assembly inh: 15

What do the screens show for `COc1ccc(OC)c(NC(=O)CSc2nc(C)cs2)c1`?
ALDH1A1 block: 5%; HPGD block: -14%; PNC assembly inh: -3

What do the screens show for `N=C1c2ccccc2CN1NC(=O)c1cccc(S(=O)(=O)N2CCCC2)c1`?
ALDH1A1 block: 2%; PNC assembly inh: 2

What do the screens show for `COc1ccc(NC(=O)COC(=O)Cc2ccccc2[N+](=O)[O-])cc1OC`?
ALDH1A1 block: 14µM*

How did O=C1CNC(=O)/C1=C/c1ccccc1 do in these assays?
ALDH1A1 block: -2%; HPGD block: 14µM*; PNC assembly inh: inconclusive

Results for Cc1ccc(-c2nnn(CC(=O)N(C)C3CCCCC3)n2)o1 ?
ALDH1A1 block: 1%

Results for CCC(C)NC(=O)c1ccccc1NC(=O)CN1C(=O)c2ccccc2S1(=O)=O (stereo not drawn) ?
ALDH1A1 block: -5%; HPGD block: -9%; PNC assembly inh: -19

Results for CC(=O)c1ccc(-n2nnnc2SCC(=O)N2CCc3ccccc3C2)cc1 ?
ALDH1A1 block: inconclusive; HPGD block: -14%; PNC assembly inh: -82*

Results for COC(=O)CN1C(=O)N/C(=C/c2cc(Cl)c(OC)c(OC)c2)C1=O ?
ALDH1A1 block: 4µM*

How did NS(=O)(=O)c1ccc(CCNC(=O)c2ccc(C#CC3(O)CCCCC3)cc2)cc1 do in these assays?
ALDH1A1 block: -11%

Results for CCC1CCC(C(=O)NC(C(=O)Nc2ccc3c(c2)OCCO3)C(C)C)CC1 (stereo not drawn) ?
ALDH1A1 block: 6%; HPGD block: -1%; PNC assembly inh: 9

What do the screens show for `CCN(c1cccc(C)c1)S(=O)(=O)c1ccc(OC)c([N+](=O)[O-])c1`?
ALDH1A1 block: 25µM*

How did O=[N+]([O-])c1cc([N+](=O)[O-])c(N2CCCCCC2)cc1NCCO do in these assays?
ALDH1A1 block: 2.2µM*; HPGD block: -10%; PNC assembly inh: 96

What do the screens show for `NC(=O)CSc1nc2ccccc2c(=O)n1Cc1ccco1`?
ALDH1A1 block: inconclusive; HPGD block: -7%; PNC assembly inh: -17

Results for O=C(c1ccco1)N1CCN(c2nc(C(F)(F)F)nc3c2nnn3Cc2ccccc2)CC1 ?
ALDH1A1 block: 14µM*; HPGD block: inconclusive; PNC assembly inh: 237

Results for C/C(Cl)=C/Cn1c(N2CCCC2)nc2c1c(=O)n(C)c(=O)n2C ?
ALDH1A1 block: -3%; HPGD block: 1%; PNC assembly inh: -11

Results for O=C1C2C(C(=O)N1/N=C/c1ccco1)C1C=CC2C12CC2 (stereo not drawn) ?
ALDH1A1 block: 10µM*; HPGD block: -15%; PNC assembly inh: 27

How did COc1ccc(S(=O)(=O)Nc2cc3c(C(C)=O)c(C)oc3c3ccccc23)cc1 do in these assays?
ALDH1A1 block: inconclusive; HPGD block: -4%; PNC assembly inh: inconclusive

What do the screens show for `Cc1ccccc1NC(=O)CSc1nnnn1C`?
ALDH1A1 block: 11%; HPGD block: -13%; PNC assembly inh: 18

What do the screens show for `Cc1ccc(NC(=O)CNc2ccc(Cl)cc2F)cc1`?
ALDH1A1 block: -15%; PNC assembly inh: inconclusive

What do the screens show for `CCCCN(CCCC)CC(O)COc1ccccc1C(=O)Nc1ccccc1` (stereo not drawn)?
ALDH1A1 block: -3%

What do the screens show for `O=C(Nc1ccc(Br)c(Cl)c1)c1ccco1`?
ALDH1A1 block: -13%; HPGD block: 22µM*; PNC assembly inh: inconclusive

Results for CCNC(=S)Nc1ccc(S(=O)(=O)Nc2cc(C)nc(C)n2)cc1 ?
ALDH1A1 block: -3%

What do the screens show for `COc1ccc(C(=O)CCN2CCN(c3ccccc3F)CC2)cc1`?
ALDH1A1 block: 0.13µM*

What do the screens show for `O=C(C1=C[C@@H](c2ccccc2)C[C@@H](OCc2ccc(CO)cc2)O1)N1CCN(Cc2ccc3c(c2)OCO3)CC1`?
ALDH1A1 block: 6%
